Records with an inconclusive call do not appear. Entries that show only a call come without a potency. Active and inactive are the calls of the source. Calls follow the shape of the dose curve; as a rule, active = well fitted cell-killing curve with a large enough effect; inconclusive = small, poorly fitted or top-dose-only effect; inactive = flat fitted curve, though single readings scatter.
Test: Cell Viability - NIH 3T3 (AID 541); also: nearly all actives have a fitted effect of over 25% in size
Details: NIH 3T3 cell viability, qHTS; activity change, negative = cytotoxicity: at 92.2 µM (top of the series)
Source text: NIH Chemical Genomics Center [NCGC]
NIH Molecular Libraries Screening Centers Network [MLSCN]
National Institutes of Environmental Health Sciences [NIEHS]
National Toxicology Program [NTP]
We have developed a 1536-well cell-based assay for quantitative high throughput screening (qHTS) against a number of cell lines to determine in vitro cytotoxicity of small molecules. This particular assay uses the NIH 3T3 fibroblast cell line which is established from NIH Swiss mouse embryo.
NCGC Assay Protocol Summary:
The CellTiter-Glo luminescent cell viability assay (Promega) is a homogeneous method to measure the number of viable cells in culture. The end point readout of this assay is based on quantitation of intracellular ATP, an indicator of metabolic activity, using the luciferase reaction. Luciferase catalyzes the oxidation of beetle Luciferin to oxyluciferin and light in the presence of ATP. The luminescent signal is proportional to amount of ATP present.
Using the CellTiter-Glo luminescent cell viability assay, the amount of cellular ATP was measured in the NIH 3T3 cell line with complete culture medium following compound treatment for 40 hours. The assay was performed in opaque white Kalypsys 1536-well plates. In the screen, tamoxifen and doxorubicin were used as positive controls. Library compounds were measured for their ability to cause acute toxicity in the cell line, as reflected by a decrease in intracellular ATP levels, in a concentration-dependent manner. […] AC50 values were determined from concentration-response data modeled with the standard Hill equation.
qHTS protocol for CellTiter Glo NIH 3T3 cellular assay
[Step] [Parameter] [Value] [Description]
1. Reagent; 5 uL; 1000 NIH 3T3 cells/well
2. Time; 5 hr; 37 °C incubation
4. Controls; 23 nL; Tamoxifen 0.34 uM to 100 uM & Doxorubicin 0.02 nM to 100 uM
5. Time; 40 hr; 37 °C incubation
6. Reagent; 5 uL; CellTiter Glo reagent
7. Time; 20 min; Room Temperature
8. Detection; Luminescence; Viewlux plate reader
Keywords: cell viability, cytotoxicity, NIH 3T3 cell line, luminescence, NTPHTS, NTPHTS_NCGC, NIEHS, EPA, DSSTox, MLSMR, MLSCN, NIH Roadmap, qHTS, NCGC
Potency is read from the fitted curve at half-maximal effect.

Compound	Potency
O=C(O)C(Cl)(Cl)Br	inactive
ClCCOCOCCCl	inactive
CCC#N	inactive
Nc1ncc([N+](=O)[O-])s1	inactive
CC1CC(=O)O1 (stereo not given)	inactive
Clc1cccc(Cl)c1	inactive
Nc1ccc([N+](=O)[O-])cc1[N+](=O)[O-]	10 µM (active)
COc1ccccc1N	inactive
O=[N+]([O-])c1ccccc1O	inactive
CC(C#N)CCC#N (stereo not given)	inactive
CCOP(=S)(OCC)Oc1nc(Cl)c(Cl)cc1Cl	inactive
Nc1ccc(-c2ccc(N)c(Cl)c2)cc1Cl	15.8 µM (active)
S=c1[nH]c2ccccc2[nH]1	inactive
CN=C=O	inactive
ClC(Cl)Br	inactive
c1ccoc1	inactive
CSSC	inactive
O=[N+]([O-])c1ccccc1CCl	12.6 µM (active)
Nc1cc(Cl)ccc1Cl	inactive
OC[P+](CO)(CO)CO	0.501 µM (active)

Compound	Potency
CCOP(=O)(OCC)OCC	inactive
OCCOCCO	inactive
CCC/C=N/O	inactive
CC(C)[N+](=O)[O-]	inactive
CCOC(=O)CBr	inactive
ClC(Cl)c1ccccc1	inactive
O=[N+]([O-])c1c(Cl)c(Cl)c(Cl)c(Cl)c1Cl	31.6 µM (active)
CCBr	inactive
CCCBr	inactive
Nc1ccc(Cc2ccc(N)c(Cl)c2)cc1Cl	inactive
[N-]=[N+]=[N-]	inactive
O=[N+]([O-])c1ccccc1-c1ccccc1	inactive
ClCc1ccccn1	inactive
C=CCBr	inactive
O=c1ccc(=O)[nH][nH]1	inactive
ClCCOCCCl	inactive
Clc1cccc2ccccc12	inactive
Cl/C=C/CCl	inactive
CCCCCCCCCCCCCl	inactive
CCOC(=O)CC(SP(=O)(OC)OC)C(=O)OCC (stereo not given)	inactive

— PubChem BioAssay (NCATS)
